The AC50 is the midpoint of the concentration-response curve, whichever way the signal moves.

Each structure is given as a SMILES string. Some compounds were tested as several samples or in several runs, with calls that do not always agree. Active and inactive are the calls of the source. Rule for the calls: active = hit-call score of the fitted dose curve at least 0.9, where 1 is the maximum; inactive = score below 0.9.

Sequence of Transcriptional activator Myb (Homo sapiens) (P10242 whole entry, looked up): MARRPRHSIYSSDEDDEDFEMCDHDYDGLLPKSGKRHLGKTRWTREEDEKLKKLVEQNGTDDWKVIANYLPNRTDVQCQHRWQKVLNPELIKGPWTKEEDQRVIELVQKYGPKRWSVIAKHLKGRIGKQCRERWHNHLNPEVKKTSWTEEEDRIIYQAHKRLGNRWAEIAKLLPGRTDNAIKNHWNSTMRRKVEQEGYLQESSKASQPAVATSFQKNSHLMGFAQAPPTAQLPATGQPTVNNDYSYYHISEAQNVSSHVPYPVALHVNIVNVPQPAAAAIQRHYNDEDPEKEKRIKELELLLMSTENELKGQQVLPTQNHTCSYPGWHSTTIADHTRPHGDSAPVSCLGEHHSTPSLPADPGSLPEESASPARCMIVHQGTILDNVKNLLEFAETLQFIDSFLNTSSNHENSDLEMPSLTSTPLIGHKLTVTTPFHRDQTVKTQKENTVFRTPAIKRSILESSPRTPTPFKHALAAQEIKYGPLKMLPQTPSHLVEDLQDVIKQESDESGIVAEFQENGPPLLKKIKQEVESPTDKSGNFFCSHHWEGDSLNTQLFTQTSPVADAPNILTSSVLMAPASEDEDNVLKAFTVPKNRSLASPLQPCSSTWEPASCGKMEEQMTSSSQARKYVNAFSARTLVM

This assay addresses Transcriptional activator Myb (Homo sapiens) (UniProt P10242). Kind of assay: ATG_Myb_CIS: Attagene CIS-FACTORIAL HepG2 Assay for human Myeloblastosis (Myb) Proto-Oncogene Transcription Factor (AID 2282986). The following applies: HepG2 Attagene CIS-FACTORIAL Myb reporter transcription; actives raise or lower the signal. On the procedure:
ATG_CIS is a cell-based, multiplexed-readout assay that uses HepG2, a human liver cell line, with measurements taken at 24 hours after chemical dosing in a 24-well plate.ATG_Myb_CIS is one of 52 assay component(s) measured or calculated from the ATG_CIS assay. It is designed to make measurements of mRNA induction, a form of inducible reporter, as detected with fluorescence intensity signals by Reverse transcription polymerase chain reaction (RT-PCR) and Capillary electrophoresis technology.Data from the assay component ATG_Myb_CIS was analyzed into 1 assay endpoint. This assay endpoint, ATG_Myb_CIS, was analyzed with bidirectional fitting relative to DMSO as the negative control and baseline of activity. Using a type of inducible reporter, measures of mRNA for gain or loss-of-signal activity can be used to understand the reporter gene at the transcription factor-level as they relate to the gene MYB. Furthermore, this assay endpoint can be referred to as a primary readout, because this assay has produced multiple assay endpoints where this one serves a reporter gene function. To generalize the intended target to other relatable targets, this assay endpoint is annotated to the dna binding intended target family, where the subfamily is MYB proteins.
Human liver HepG2 cells are transiently transfected with multiple reporter transcription units (MRTUs) in 6-well plates using FuGene 6 reagent (Roche; 3 ml FuGene/1 mg DNA). The MRTU constructs are regulated by a cis-regulating element (promoter). […] A major difference between the CIS and TRANS system is that in CIS activities of endogenous TFs are measured, whereas the TRANS assay evaluates changes in activities of exogenous, chimeric NR-Gal4 proteins. […] At the end of 24 hour incubation, total RNA was isolated using TriZol reagent (Invitrogen). The isolated RNA is then reverse-transcribed using oligo(dT) primer and Mo-MLV reverse transcriptase (Invitrogen) with DNAse I (Ambion) treatment for 30 min. The one-tenth of the produced cDNA was amplified by PCR using Taq DNA polymerase (Invitrogen) and two reporter sequence-specific primers. The PCR products were fluorescently labeled by primer extension with 6-arboxyfluorescein (6-FAM) 5'-labeled reporter sequence-specific primer (2 min at 95 C, 20 s at 68 C and 10 min at 72 C) and these products were digested with 5U of HpaI (New England Biolabs) for 2h at 37 C. The fragments were purified using Qiaquick PCR columns (Qiagen), analyzed on an ABI 3130xL genetic analyzer (Applied Biosystems) with peak positions identified by using a set of X-rhodamine (ROX)-labeled MapMarker1000 molecular weight standards (BioVentures). The raw capillary electrophoresis data was processed using Attagraph software (Attagene).
Regarding `c1ccc2c(c1)ccc1ccccc12`, the compound was called inactive.
On the same count and under the same terms, the result for `Cc1cc(C)c(O)c(C)c1` reads “inactive”; that for `CC[C@H](C)[C@@H](C(=O)O)n1sc2ccccc2c1=O`, “inactive”.
Same read-out and setting: the result for `CCCCCCC(=O)O` reads “inactive”.
The same measure, in the same setting: for `Cc1ccc(S(=O)(=O)O)c(C)c1` the value was “inactive”; for `N#C[C@@H]1CC(F)(F)CN1C(=O)CNC1CC2CCC(C1)N2c1ncccn1` (stereo not given in full), “inactive”.
As to `C[C@@H]1C[C@H]2[C@@H]3CCC4=CC(=O)C=C[C@]4(C)[C@@]3(F)[C@@H](O)C[C@]2(C)[C@@]1(O)C(=O)COP(=O)(O)O`, the compound was classed as inactive.
Same read-out and setting: for `O=c1c(-c2ccc(O)cc2)coc2cc(O)ccc12` the value was “inactive”; for `COCC(C)O` (stereo not given), “inactive”; for `OCCC(F)(F)C(F)(F)C(F)(F)C(F)(F)C(F)(F)C(F)(F)F`, “inactive”.
Still for that read-out and setting: for `O=[N+]([O-])c1ccc(O)cc1` the value was “inactive”.
The same measure, in the same setting: the result for `CC#C[C@]1(O)CC[C@H]2[C@@H]3CCC4=CC(=O)CCC4=C3[C@@H](c3ccc(N(C)C)cc3)C[C@@]21C` reads “inactive”; that for `O=C(O)Cc1cc(I)c(Oc2cc(I)c(O)c(I)c2)c(I)c1`, “inactive”; that for `CC(C)CCCCCCOC(=O)CCCCC(=O)OCCCCCCC(C)C`, “inactive”.
For the compound `CCC(=C(c1ccc(O)cc1)c1ccc(OCCN(C)C)cc1)c1ccccc1`, the call was inactive and the half-maximal activity concentration (AC50) is 11.3 µM (active).
Regarding `O=C(O)c1ccccc1C(c1ccc(O)cc1)c1ccc(O)cc1`, the result was inactive.
Same read-out and setting: the result for `O=C(OCCOCCOC(=O)c1ccccc1)c1ccccc1` reads “inactive”.
For the compound `CC(C)(C)CC(C)(C)c1ccc(O)c(-n2nc3ccccc3n2)c1`, the result was inactive.
The same measure, in the same setting: for `CN1CCC[C@H]1c1cccnc1` the value was “inactive”.
In the case of `ClC1=C(Cl)C(Cl)(Cl)C(Cl)=C1Cl`, the outcome was inactive and the AC50 was 13.6 µM (active).
As for `CCCCCCCC(=O)O`, the compound was classed as inactive.
On the same count and under the same terms, the result for `CCCCC[C@H](O)CC(=O)CCc1ccc(O)c(OC)c1` reads “inactive”.
On the same count and under the same terms, for `FC(F)(I)C(F)(F)C(F)(F)C(F)(F)C(F)(F)C(F)(F)I` the value was “inactive”; for `CC(=O)CC(C)(C)O`, “inactive”; for `CC(C)(C)c1ccc(O)c(C(C)(C)C)c1`, “inactive”.
Same read-out and setting: for `CCN(CC)CCNc1ccc(CNC=O)c2sc3ccc(OC)cc3c(=O)c12` the value was “inactive”; for `CCCCCCCCCCCCCCCS(=O)(=O)Oc1ccccc1`, “inactive”.
Turning to `CC(O)CO` (stereo not given), the call was inactive.
As to `Nc1cccc2c(N)cccc12`, the outcome was inactive.
Still for that read-out and setting: the result for `CCCCOCCO` reads “inactive”.
In the case of `CCCOc1sc(C(=O)N2CCC(c3cc(CN)ccc3F)CC2)c(C)c1Br`, the compound was called inactive.
In the case of `NC(=O)N(O)[C@@H]1C=C[C@H](Oc2cccc(Oc3ccc(F)cc3)c2)C1`, the compound was classed as inactive.
Consider `O=C(/C=C/c1ccc(O)cc1)CC(=O)/C=C/c1ccc(O)cc1`, for which the compound was called inactive.
Same read-out and setting: the result for `CC1=C(/C=C/C(C)=C/C=C/C(C)=C/C(=O)O)C(C)(C)CCC1` reads “inactive”; that for `CCc1nn(C2CCCCC2)c2cc(C3(C#N)CCC(C(=O)O)CC3)ccc12` (stereo not given), “inactive”; that for `OCCC(F)(F)C(F)(F)C(F)(F)C(F)(F)C(F)(F)C(F)(F)C(F)(F)C(F)(F)F`, “inactive”.
The same measure, in the same setting: for `Cc1oc(-c2ccccc2)nc1CCOc1ccc(C[C@H](Nc2ccccc2C(=O)c2ccccc2)C(=O)O)cc1` the value was “inactive”; for `C#C[C@]1(O)CC[C@H]2[C@@H]3CCC4=CC(=O)CC[C@@H]4[C@H]3CC[C@@]21C`, “inactive”.
